# Screens from PubChem BioAssay.
# A selection: hits, their analogues and other compounds. The true share with any hit is near 1.3%.
# Keap1 Nrf2 FP: Keap1-Nrf2 (human) interaction inhibition. Q14145. Keap1 Kelch-Nrf2 peptide fluorescence polarization, 1536-well. inhibition, % at 9.4 µM. 0.15% of 340,000 active. AID 504523; in the data active = inhibition above about 12%;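 also: human Keap1 Kelch domain with fluorescein labeled Nrf2 9mer peptide probe; higher means more block of Keap1 binding to Nrf2 peptide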
# Target sequence (Q14145 whole entry, looked up, the tested form may be a part): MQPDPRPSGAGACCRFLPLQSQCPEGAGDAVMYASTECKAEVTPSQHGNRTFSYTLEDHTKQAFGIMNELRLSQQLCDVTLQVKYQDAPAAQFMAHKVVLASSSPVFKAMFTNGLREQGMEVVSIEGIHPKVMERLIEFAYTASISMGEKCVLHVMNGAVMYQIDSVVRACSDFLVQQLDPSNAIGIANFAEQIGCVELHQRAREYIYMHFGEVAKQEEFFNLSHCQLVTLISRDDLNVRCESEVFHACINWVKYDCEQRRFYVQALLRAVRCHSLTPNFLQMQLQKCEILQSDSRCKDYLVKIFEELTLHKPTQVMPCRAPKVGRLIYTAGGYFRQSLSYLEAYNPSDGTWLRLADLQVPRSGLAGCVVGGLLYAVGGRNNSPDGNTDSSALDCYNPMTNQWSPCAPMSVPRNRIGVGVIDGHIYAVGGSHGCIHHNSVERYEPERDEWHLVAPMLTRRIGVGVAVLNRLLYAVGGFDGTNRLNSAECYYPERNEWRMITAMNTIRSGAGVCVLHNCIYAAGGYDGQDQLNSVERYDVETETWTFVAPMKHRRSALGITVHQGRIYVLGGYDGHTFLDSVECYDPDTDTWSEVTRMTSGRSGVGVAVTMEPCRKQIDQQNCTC
# Cardiac RTF inh: cardiac RTF calcium desensitization | inhibition, % at 7.15 µM | IANBD-labeled cardiac RTF, Ca2+ fluorescence | 0.12% of 340,000 active;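 active = inhibition above the mean inhibition of all tested compounds plus 3 SD, cut at about 17% in these data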;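 also: assay run at fixed EC70 calcium of 1.6 mM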
# LANA DNA inh: KSHV C-LANA DNA binding inhibition | MBP-C-LANA/FAM-LBS DNA binding, fluorescence polarization | inhibition, % at 9 µM | 0.078% of 340,000 active;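 active = highest replicate inhibition at or above 60% at 9 µM, even if other replicates fall short; inactive = all replicates below 60% inhibition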
# CRFR2-BP ag: CRF-BP/CRF-R2 complex agonism; activation, % at 13.2 µM; AID 588473; 0.46% of 350,000 active; HEK293 CRF-R2/CRF-BP, calcium dye fluorescence (FLIPR); percent of saturating CRF peptide response;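 active = activation of at least 50%, plus an integration ratio under a set limit after plate pattern correction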
# CRFBP-R2 block: blocks CRF-induced signaling of the CRF-BP/CRF-R2 complex | HEK293 CRF-R2/CRF-BP, CRF-induced calcium fluorescence | inhibition, % at 11.8 µM | 0.59% of 350,000 active;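 active = inhibition of the ligand-induced calcium signal above about 50% at the single tested concentration, limit read from the data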
# RTF Ca sens act: cardiac RTF calcium sensitization; 0.24% of 340,000 active; AID 493008; P19429+P45379; IANBD-labeled TnC RTF fluorescence at EC20 calcium; 0% EC20 calcium, 100% full calcium; activation, % at 7.2 µM;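 active = activation above the mean over all tested compounds plus 3 SD, cut at about 30% in these data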;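 also: rise in fluorescence read as greater calcium sensitivity of cardiac thin filaments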
# Numbers stand for hits; 0 = inactive; ? = inconclusive; - = no result given; + = active, no number.
SMILES,Keap1 Nrf2 FP,Cardiac RTF inh,LANA DNA inh,CRFR2-BP ag,CRFBP-R2 block,RTF Ca sens act
O=C(NCc1ccco1)c1ccccc1NS(=O)(=O)c1ccc(Cl)s1,0,0,0,0,0,0
O=C(COC(=O)/C=C/c1ccccc1Cl)NCc1ccco1,0,0,0,0,0,0
CN(C)/C=N/c1nccc(-c2cccs2)n1,0,0,0,54.1,0,0
COc1ccccc1S(=O)(=O)N1CCn2cccc2C1C (centres undefined),0,0,0,0,103,0
O=C(N/N=C/c1cc(Br)cc(Br)c1O)c1ccncc1,-,-,-,167,0,-
O=C(CSc1nncc(=O)[nH]1)Nc1cccc([N+](=O)[O-])c1,0,0,0,0,0,0
CCN1CC=C2C(C#N)=C(N)C(C#N)(C#N)C(c3cc(Cl)ccc3Cl)C2C1 (centres undefined),?,0,0,0,0,39.2
COc1cccc(N=C2NC(=O)/C(=C/c3cc([N+](=O)[O-])ccc3O)S2)c1,0,0,0,0,0,0
CCC(Oc1ccccc1F)C(=O)Nc1ccc2c(c1)n(C)c(=O)n2C (centres undefined),0,0,0,0,0,0
OCCCCNCc1ccc(OCc2ccccc2Cl)cc1,0,0,0,0,0,0
NC(=O)c1ccc2nc(-c3ccccc3)c(-c3ccccc3)nc2c1,0,0,0,0,52,0
COCCn1c(=NC(=O)/C=C/c2ccccc2)sc2cc(NC(C)=O)ccc21,0,0,0,0,0,33
O=C(CSc1ncn[nH]1)Nc1cc(S(=O)(=O)N2CCCC2)ccc1Cl,0,0,0,0,50.0,0
CC(C)C[C@H](NC(=O)Nc1ccccc1F)C(=O)O,0,0,0,0,0,0
COc1cc(/C=N/Nc2nc(N3CCCC3)nc(N3CCCC3)n2)ccc1OCc1ccccc1F,0,-,0,0,0,-
COC(=O)c1c(NS(=O)(=O)Cc2ccccc2)sc2c1CCCC2,0,0,0,0,0,0
CCCN1CCN(C(=O)c2ccc(Sc3ccc(C)cc3)c(NC(C)=O)c2)CC1,0,0,0,0,0,0
COc1ccc(/C=C2\SC(=S)N(C(C(=O)O)c3ccccc3)C2=O)c(OC)c1 (centres undefined),0,0,0,0,0,0
CSc1c(CC(=O)NCCCO)n(Cc2ccccc2)c2ccccc12,0,0,0,0,0,0
CC(C)(CS(=O)(=O)[O-])NC(=O)CC[N+](C)(C)CCO,0,0,82,0,0,0
COc1ccc(Br)cc1/C=N/Nc1cccc(C(=O)O)c1,0,0,0,0,0,0
COc1ccccc1N=C1NC(=O)/C(=C/c2ccc(N(C)C)cc2)S1,0,0,0,79,0,48
CC(C)(C)c1ccc(SCCc2cccnc2)cc1,0,0,0,0,71,0
O=C(/C=C/c1cc[n+](CC(=O)c2ccc3cccc4c3c2CC4)cc1)c1ccc2cccc3c2c1CC3,0,17.5,0,0,0,0
Cc1ccc(F)cc1NC(=O)CSCc1nc2sc(C)c(C)c2c(=O)[nH]1,-,0,-,0,0,0
SMILES,Keap1 Nrf2 FP,Cardiac RTF inh,LANA DNA inh,CRFR2-BP ag,CRFBP-R2 block,RTF Ca sens act
Cc1cc2nc3s/c(=C/c4ccc(-c5ccccc5C(=O)O)o4)c(=O)n3c2cc1C,0,0,0,141,0,0
COc1ccccc1N1C(=O)c2cccc3c(N(C)CCO)ccc(c23)C1=O,0,0,0,110.5,0,51.6
C=CCSC1=N/C(=C\c2ccc3c(c2)OCO3)C(=O)S1,0,0,0,0,0,0
CC1CCCCC1NC(=O)CN1CCC(NC(=O)c2cccc(F)c2)CC1 (centres undefined),0,0,0,0,0,0
CC(=O)c1sc(NC(=O)C2(F)C(F)(F)C(F)(F)C(F)(F)C(F)(F)C2(F)F)nc1C,0,0,0,0,66.2,0
COc1cc(/C=C2/C(=O)ON=C2C)cc(Cl)c1O,0,0,0,0,0,0
COc1cc(OC)c(C(=O)O/N=C(\N)c2ccc(C)cc2)cc1OC,0,0,0,0,0,0
CCCN(CCC)S(=O)(=O)c1ccc(C(=O)Nc2nnc(-c3cccc(OC)c3)o2)cc1,0,0,0,100,0,0
CC(C)NC(=O)/C(C#N)=C/c1ccc(N(C)C)o1,0,0,0,0,0,72.9
CC(C)(C)C(=O)/C=c1\s/c(=C\c2ccc(-c3ccc([N+](=O)[O-])cc3)o2)c(=O)n1CC(=O)NC(N)=O,0,0,0,212,0,54
CCCCCCCCOc1ccc(C2OC34CCCCC3C(C#N)(C#N)C2(C#N)C(=N)O4)cc1 (centres undefined),28,0,0,0,0,0
O=C1C(=Cc2ccc(Br)o2)C(=O)c2ccccc21,?,33,106,0,0,0
C=CCCC(=O)N1CCC(n2nccc2NC(=O)c2ccc(OC)cc2)CC1,0,0,0,0,66,0
Cc1ccc(-n2nc(C)c(Sc3ccccc3[N+](=O)[O-])c2N)cc1,0,0,0,0,52,0
O=C1CSC(=S)N1/N=C/c1c(F)cccc1F,0,0,0,0,0,0
CC1CC(C)CN(C2CCCCC2NS(=O)(=O)c2ccc(Cl)cc2)C1 (centres undefined),0,0,0,55,0,0
COc1ccc2nc(N3CCC(C)CC3)c(C#N)cc2c1,0,0,0,0,0,0
C[C@@H](NC(=O)c1nc[nH]c1C(=O)N[C@@H](Cc1ccccc1)C(=O)OC(C)(C)C)c1ccccc1,0,0,0,0,0,0
Cc1ccc2oc(C(=O)N3CCC(O)(c4ccccc4)CC3)c(C)c2c1,0,0,0,0,0,0
Cc1ccc(S(=O)(=O)/N=C2/NC(=O)/C(=C/c3cc([N+](=O)[O-])ccc3O)S2)cc1,0,0,0,67,0,0
C=CCC[C@H](Cc1ccc(F)cc1)C(=O)OC[C@H](Cc1c[nH]c2ccccc12)NC(=O)[C@@H](CC=C)CC(=O)NCCO,0,0,0,60.0,0,0
CSCCC(NC(=O)c1ccccc1)C(=O)NCC(C)(C)N1CCOCC1 (centres undefined),0,0,0,0,0,0
O=C(CCN1CCC(c2cccs2)=N1)c1cccs1,-,-,-,69,0,-
O=C(Nc1ccccc1SCC1CSc2nc3ccccc3c(=O)n21)c1ccccc1 (centres undefined),0,0,0,0,67,0
O=c1c2oc3ccccc3c2[nH]c(=S)n1-c1ccc(F)cc1,0,0,0,0,0,0
O=C(c1ccccc1NS(=O)(=O)c1ccc(F)cc1)N1CCCCC1,0,0,0,0,0,0
